Measured values: the supplement of paper PMC11732987, “Enantioselective OTUD7B fragment discovery through chemoproteomics screening and high-throughput optimisation” (Communications Chemistry, 2025)

Columns and labels:
Assay in all cases: log2 ratio of Biotin-Ahx-Ub-VS probe labelling (fragment/DMSO); higher = less target engagement (more negative = stronger competition), active = hit call of the paper (q ≤ 0.05, log2 ratio ≤ -1)
Conditions in all cases: compound concentration: 200 uM; treatment time: 3 h
USP19 = molecular target: T1, USP19 (UniProt O94966)
T1 sequence (whole entry): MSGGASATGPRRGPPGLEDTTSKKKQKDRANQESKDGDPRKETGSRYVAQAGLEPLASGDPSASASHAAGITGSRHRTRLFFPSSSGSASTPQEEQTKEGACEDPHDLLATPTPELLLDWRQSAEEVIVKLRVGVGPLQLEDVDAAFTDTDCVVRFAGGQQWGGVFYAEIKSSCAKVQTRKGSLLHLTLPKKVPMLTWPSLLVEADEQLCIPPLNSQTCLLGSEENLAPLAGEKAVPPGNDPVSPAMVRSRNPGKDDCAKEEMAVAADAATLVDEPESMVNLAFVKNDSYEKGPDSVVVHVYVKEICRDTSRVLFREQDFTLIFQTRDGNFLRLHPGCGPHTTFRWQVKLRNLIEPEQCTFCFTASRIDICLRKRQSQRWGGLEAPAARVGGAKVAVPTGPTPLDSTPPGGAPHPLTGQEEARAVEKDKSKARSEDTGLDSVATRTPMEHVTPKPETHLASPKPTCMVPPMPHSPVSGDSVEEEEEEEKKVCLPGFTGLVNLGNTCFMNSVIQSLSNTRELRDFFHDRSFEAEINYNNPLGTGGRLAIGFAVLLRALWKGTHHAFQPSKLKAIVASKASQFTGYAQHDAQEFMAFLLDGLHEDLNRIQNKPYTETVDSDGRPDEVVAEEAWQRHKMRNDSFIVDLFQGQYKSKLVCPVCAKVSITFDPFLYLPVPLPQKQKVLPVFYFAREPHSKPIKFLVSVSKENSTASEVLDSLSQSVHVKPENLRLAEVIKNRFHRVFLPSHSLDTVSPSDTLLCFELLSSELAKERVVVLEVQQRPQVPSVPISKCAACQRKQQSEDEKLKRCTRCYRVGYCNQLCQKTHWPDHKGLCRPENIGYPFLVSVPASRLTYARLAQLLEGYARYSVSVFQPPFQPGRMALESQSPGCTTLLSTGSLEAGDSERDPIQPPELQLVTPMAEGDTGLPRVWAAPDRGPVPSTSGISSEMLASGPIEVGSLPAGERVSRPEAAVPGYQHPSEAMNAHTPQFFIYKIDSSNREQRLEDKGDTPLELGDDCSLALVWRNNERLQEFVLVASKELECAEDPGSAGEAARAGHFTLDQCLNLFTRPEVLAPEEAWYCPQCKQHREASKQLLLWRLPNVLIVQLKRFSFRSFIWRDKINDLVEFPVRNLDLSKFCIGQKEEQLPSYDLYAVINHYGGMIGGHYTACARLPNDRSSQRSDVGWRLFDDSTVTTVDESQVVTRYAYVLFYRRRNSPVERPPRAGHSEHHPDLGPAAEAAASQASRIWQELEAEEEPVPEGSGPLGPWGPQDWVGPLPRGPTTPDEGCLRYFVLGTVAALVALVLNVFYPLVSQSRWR
Method in brief: (§1)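 HEK293T lysate, 495 µg per sample in Tris/CHAPS/IGEPAL buffer with protease inhibitors, was treated in triplicate with fragment at 200 µM or vehicle for 3 h and then with Biotin-Ahx-Ub-VS at 0.5 µM final for 1 h. Labelled DUBs were NeutrAvidin-enriched, digested with LysC and trypsin, and run by diaPASEF LC-MS/MS. Spectronaut label-free quantities were global-median-normalised, and values are average log2 fragment/vehicle ratios by unpaired t-test on proteins with ≥2 unique peptides.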

USP22 = molecular target: T2, USP22 (UniProt Q9UPT9)
T2 sequence (whole entry): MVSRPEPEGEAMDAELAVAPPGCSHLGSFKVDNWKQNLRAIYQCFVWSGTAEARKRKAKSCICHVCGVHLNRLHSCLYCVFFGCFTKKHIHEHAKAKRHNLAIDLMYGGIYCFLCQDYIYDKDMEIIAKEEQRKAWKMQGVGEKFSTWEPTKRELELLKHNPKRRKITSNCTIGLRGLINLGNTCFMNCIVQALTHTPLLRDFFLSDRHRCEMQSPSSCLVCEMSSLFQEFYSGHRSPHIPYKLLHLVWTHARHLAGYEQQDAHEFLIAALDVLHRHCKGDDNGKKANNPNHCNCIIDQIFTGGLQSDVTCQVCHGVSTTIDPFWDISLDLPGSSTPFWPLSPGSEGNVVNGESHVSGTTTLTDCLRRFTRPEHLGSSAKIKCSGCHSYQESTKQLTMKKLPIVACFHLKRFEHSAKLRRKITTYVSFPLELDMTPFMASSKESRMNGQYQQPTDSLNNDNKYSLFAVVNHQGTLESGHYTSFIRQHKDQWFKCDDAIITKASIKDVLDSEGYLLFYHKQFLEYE
Method in brief: as §1

USP24 = USP24 (UniProt Q9UPU5)
USP24, sequence (Q9UPU5 whole entry): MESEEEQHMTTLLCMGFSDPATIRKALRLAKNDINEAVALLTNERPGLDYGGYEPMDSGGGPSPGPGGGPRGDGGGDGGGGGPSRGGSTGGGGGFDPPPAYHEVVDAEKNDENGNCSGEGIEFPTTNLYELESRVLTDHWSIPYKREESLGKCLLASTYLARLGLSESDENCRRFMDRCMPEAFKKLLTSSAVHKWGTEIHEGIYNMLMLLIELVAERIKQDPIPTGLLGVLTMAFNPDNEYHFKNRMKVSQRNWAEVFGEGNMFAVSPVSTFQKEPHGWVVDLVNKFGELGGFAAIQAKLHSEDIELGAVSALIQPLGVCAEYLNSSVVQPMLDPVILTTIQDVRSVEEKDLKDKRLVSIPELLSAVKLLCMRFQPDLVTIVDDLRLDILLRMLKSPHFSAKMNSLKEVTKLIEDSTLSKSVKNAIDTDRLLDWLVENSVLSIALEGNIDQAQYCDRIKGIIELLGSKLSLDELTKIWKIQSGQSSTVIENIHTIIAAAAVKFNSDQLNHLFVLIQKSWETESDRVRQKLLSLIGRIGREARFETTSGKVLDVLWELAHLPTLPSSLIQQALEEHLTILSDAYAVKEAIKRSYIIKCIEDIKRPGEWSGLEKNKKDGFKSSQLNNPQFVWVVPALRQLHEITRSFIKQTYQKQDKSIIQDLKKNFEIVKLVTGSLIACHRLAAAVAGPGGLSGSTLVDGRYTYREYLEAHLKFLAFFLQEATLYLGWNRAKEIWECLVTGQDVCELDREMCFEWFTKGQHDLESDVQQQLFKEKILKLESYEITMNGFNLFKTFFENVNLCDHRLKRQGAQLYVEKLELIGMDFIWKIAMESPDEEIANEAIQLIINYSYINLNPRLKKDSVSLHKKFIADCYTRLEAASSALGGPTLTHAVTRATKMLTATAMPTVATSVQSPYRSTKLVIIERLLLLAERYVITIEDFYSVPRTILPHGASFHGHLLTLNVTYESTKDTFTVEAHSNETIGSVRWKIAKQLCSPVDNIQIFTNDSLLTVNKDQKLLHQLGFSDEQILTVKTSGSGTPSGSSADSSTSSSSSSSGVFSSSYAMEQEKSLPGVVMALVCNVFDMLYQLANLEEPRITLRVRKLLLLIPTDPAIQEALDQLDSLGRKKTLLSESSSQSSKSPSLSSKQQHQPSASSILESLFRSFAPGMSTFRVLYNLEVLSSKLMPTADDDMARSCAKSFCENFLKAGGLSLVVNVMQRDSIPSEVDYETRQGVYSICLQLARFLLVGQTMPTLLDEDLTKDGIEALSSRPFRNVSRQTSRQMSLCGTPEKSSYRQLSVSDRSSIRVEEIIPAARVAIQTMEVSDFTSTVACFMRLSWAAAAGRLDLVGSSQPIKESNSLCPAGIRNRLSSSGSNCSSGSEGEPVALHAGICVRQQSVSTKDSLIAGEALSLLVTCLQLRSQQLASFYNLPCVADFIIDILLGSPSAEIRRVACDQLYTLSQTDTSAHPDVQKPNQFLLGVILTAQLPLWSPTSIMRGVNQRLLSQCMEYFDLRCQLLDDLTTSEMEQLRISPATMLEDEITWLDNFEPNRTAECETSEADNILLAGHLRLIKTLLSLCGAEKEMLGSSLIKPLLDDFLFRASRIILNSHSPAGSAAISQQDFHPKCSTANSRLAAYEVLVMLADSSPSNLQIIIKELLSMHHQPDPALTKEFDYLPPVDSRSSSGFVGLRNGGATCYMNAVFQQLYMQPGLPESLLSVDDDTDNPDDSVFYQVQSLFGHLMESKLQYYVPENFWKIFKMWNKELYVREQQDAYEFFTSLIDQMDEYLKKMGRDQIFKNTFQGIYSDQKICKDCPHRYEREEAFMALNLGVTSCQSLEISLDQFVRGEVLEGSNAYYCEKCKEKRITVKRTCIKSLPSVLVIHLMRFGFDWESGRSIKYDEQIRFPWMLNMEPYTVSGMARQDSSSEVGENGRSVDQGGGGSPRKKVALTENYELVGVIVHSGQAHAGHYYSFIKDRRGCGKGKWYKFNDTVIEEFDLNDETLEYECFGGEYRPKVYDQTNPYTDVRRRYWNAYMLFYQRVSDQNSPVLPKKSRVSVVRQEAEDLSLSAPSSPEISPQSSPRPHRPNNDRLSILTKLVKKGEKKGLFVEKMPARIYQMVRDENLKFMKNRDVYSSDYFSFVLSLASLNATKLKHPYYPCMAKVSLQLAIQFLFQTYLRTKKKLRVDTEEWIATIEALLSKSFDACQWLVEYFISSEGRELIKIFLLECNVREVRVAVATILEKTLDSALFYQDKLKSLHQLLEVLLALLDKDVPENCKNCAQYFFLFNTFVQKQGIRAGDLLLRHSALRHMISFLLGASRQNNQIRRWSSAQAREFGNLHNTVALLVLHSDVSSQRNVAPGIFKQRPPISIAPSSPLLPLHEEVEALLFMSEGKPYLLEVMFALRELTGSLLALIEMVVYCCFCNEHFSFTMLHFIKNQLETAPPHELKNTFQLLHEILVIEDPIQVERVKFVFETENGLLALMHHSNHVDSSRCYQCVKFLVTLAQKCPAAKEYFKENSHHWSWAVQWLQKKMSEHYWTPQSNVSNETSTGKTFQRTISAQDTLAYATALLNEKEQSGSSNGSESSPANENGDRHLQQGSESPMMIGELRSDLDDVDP
Method in brief: as §1

USP25 = molecular target: T3, USP25 (UniProt Q9UHP3)
T3 sequence (whole entry): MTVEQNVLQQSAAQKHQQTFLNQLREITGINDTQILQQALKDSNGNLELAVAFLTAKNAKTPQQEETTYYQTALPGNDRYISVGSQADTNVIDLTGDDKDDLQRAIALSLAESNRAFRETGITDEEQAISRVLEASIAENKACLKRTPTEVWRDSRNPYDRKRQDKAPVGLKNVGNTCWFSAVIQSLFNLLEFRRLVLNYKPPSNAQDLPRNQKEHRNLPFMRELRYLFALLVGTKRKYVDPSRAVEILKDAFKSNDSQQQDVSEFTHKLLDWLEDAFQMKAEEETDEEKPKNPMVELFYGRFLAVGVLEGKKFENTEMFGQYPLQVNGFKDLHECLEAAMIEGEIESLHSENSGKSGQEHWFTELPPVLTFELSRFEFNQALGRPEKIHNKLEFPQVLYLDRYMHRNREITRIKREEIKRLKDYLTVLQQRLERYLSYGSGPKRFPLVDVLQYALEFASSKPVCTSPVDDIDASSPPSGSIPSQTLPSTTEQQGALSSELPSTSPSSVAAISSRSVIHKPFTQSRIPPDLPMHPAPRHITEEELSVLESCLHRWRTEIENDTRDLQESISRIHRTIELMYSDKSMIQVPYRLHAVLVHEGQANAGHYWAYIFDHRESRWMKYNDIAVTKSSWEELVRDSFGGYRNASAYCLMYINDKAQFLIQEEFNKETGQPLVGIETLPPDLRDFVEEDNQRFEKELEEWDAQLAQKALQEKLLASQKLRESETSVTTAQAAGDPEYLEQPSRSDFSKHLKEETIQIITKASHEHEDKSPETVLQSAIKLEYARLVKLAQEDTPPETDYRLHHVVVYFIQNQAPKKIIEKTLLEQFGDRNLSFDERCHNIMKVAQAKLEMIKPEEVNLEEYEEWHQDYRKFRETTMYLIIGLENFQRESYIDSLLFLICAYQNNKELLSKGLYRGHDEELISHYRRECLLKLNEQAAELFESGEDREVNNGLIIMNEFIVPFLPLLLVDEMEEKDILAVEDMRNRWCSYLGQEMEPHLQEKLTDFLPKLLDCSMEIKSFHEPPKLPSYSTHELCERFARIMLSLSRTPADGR
Method in brief: as §1

USP28 = molecular target: T4, USP28 (UniProt Q96RU2)
T4 sequence (whole entry): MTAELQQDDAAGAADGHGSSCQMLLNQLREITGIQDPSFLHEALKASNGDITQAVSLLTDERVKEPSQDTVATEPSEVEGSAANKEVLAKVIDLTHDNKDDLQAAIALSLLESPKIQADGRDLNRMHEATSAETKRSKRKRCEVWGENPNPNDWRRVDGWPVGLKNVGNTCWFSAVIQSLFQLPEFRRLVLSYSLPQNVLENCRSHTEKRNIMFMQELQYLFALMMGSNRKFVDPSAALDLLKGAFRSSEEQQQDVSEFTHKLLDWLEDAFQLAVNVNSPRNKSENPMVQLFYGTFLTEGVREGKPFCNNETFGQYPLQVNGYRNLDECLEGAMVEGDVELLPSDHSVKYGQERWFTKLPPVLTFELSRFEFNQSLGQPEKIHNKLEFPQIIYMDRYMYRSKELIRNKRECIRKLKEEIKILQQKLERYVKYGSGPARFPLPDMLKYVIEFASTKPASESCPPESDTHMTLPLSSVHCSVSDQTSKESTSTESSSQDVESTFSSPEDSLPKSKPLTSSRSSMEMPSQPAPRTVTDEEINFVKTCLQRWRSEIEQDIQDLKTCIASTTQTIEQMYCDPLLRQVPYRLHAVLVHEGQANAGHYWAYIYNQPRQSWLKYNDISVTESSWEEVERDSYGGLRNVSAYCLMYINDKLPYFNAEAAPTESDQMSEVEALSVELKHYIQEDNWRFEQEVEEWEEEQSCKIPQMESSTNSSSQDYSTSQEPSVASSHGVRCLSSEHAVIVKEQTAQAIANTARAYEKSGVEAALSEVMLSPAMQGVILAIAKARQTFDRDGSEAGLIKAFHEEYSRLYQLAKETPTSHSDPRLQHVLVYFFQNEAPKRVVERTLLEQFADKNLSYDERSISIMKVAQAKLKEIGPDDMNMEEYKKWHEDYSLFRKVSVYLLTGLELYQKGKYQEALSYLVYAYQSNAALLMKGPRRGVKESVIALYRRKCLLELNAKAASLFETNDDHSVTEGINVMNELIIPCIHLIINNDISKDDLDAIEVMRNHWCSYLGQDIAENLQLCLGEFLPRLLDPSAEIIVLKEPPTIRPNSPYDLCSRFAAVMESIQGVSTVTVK
Method in brief: as §1

Measured: log2 ratio of Biotin-Ahx-Ub-VS probe labelling

O=C(CCl)NC1CCN(C(=O)C2CCCCC2)CC1
inactive: USP19 0.0532 | USP22 0.324 | USP24 -0.169 | USP25 -0.158 | USP28 -0.257
